According to PubChem BioAssay AID463173 (ICCB-Longwood Screening Facility, Harvard Medical School, 2010):
Hit rate of the full screen: of about 52,000 compounds, about 4,300 (8.3%) were called active. Rule as the data show it: active = survival mostly below about 52% (no sharp cut-off); inactive = mostly above about 56%. What follows is part of a selection rich in actives, with near analogues and random picks from the rest.

System: DeltatarO mutant
Assay: growth inhibition of S. aureus wild type versus tarO mutant, primary screen, teichoic acid synthesis inhibitors, RN4220, OD600 (AID 463173)
Conditions: OD600, 18 h, active compounds read low, screened at 18.75 µg/mL (by protocol)

Row | SMILES | survival
1 | CC1CCN(c2nc3c(S(=O)(=O)c4ccc(Cl)cc4)nnn3c3ccsc23)CC1 | 113% (inactive)
2 | COc1ccc(OCc2ccc(-c3nc(C#N)c(N4CCC(C)CC4)o3)o2)cc1 | 54% (inactive)
3 | Cc1nc(SCC(=O)OC(C)(C)C)c2c3c(sc2n1)CCCC3 | 7% (active)
4 | CCCNC(=O)CSc1cn(CC(=O)N2CCCCCC2)c2ccccc12 | 84% (inactive)
5 | COc1ccc(Cn2ccc3nc(C)c(C(=O)NCc4ccc(OC)cc4OC)cc3c2=O)cc1 | 25% (active)
6 | CCC1SC(=S)N(CC(=O)O)C1=O (stereo unspecified) | 100% (inactive)
7 | O=C(CSc1nc(-c2cccc(F)c2)[nH]c1-c1ccccc1)Nc1ccc2c(c1)OCO2 | 32% (active)
8 | Cc1cc(C)c(S(=O)(=O)Nc2nnc(C(F)(F)F)s2)c(C)c1 | 36% (active)
9 | Cc1ccc2nc(-c3ccc(C)c(NC(=O)Cc4ccccc4)c3)oc2c1 | 77% (inactive)
10 | Cc1[nH]n2c(=O)cc(-c3ccc(Cl)cc3)nc2c1-c1ccccc1 | 3% (active)
11 | COc1ccc(/C=C/c2nc(C#N)c(N3CCC(C)CC3)o2)cc1OC | 81% (inactive)
12 | COc1ccc(NC(=O)C2CCCN(S(=O)(=O)c3cccs3)C2)cc1 (stereo unspecified) | 96% (inactive)
13 | Cc1nn(-c2nc(-c3ccc(F)cc3)cc(C(F)(F)F)n2)c(C)c1Cl | 5% (active)
14 | CC(C)Oc1ccc(C(=O)Nc2nonc2-c2ccc(OC(C)C)cc2)cc1 | 75% (inactive)
15 | CCCOc1ccccc1C(=O)N1CCC(c2nc3ccccc3s2)CC1 | 63% (inactive)
16 | CCOC(=O)c1cnc(N2CCN(c3cccc(C)c3C)CC2)c2ccccc12 | 77% (inactive)
17 | CCn1nc(C)c(CCN(C)C(=O)Nc2ccc(C)c(Cl)c2)c1C | 88% (inactive)
18 | Cc1ccc(NC(=O)c2c(NC(=O)Cc3ccccc3)sc3c2CCC3)cc1 | 24% (active)
19 | Cc1ccc(NCc2cc3cc4c(cc3n(CC(=O)Nc3ccc(C)cc3)c2=O)OCCO4)cc1 | 32% (active)
20 | Cc1cc(OCC(=O)Nc2cc(-c3nc4ncccc4o3)ccc2C)ccc1Cl | 50% (inactive)
21 | Fc1ccc(Nc2c3c(nc4nncn24)CCC3)cc1 | 74% (inactive)
22 | CCc1ccc(NC(=O)CSc2nnc(C(C)C)n2CC)cc1 | 96% (inactive)
23 | O=C(c1cn(CCOc2ccccc2F)c2ccccc12)C1CCCCC1 | -2% (active)
24 | Cc1ccc(-c2noc(CSc3nnc(C)n3-c3ccc(C)c(C)c3)n2)cc1 | 75% (inactive)

Row | SMILES | survival
25 | O=C(COc1ccccc1Cl)Nc1ccccc1OCc1cc(=O)n2ccccc2n1 | 92% (inactive)
26 | COc1ccc(-c2nn[nH]n2)cc1 | 105% (inactive)
27 | COc1cccc(C(=O)NC(=O)Nc2ccc(-n3nc(C(F)(F)F)cc3C(F)(F)F)cc2)c1 | 81% (inactive)
28 | COCCN1Cc2cccc(C(=O)Nc3ccc(Cl)cc3Cl)c2C1=O | 59% (inactive)
29 | COc1ccccc1CC(=O)Nc1ccc2nc(Nc3cccc(C(F)(F)F)c3)cc(C)c2c1 | 92% (inactive)
30 | C/C=C(\C)C(=O)OC1c2c(ccc3ccc(=O)oc23)OC(C)(C)C1OC(C)=O (stereo unspecified) | 60% (inactive)
31 | Cc1cc(C)cc(NC2=CC(c3cccc(F)c3)N(c3cc(C)cc(C)c3)C2=O)c1 (stereo unspecified) | 87% (inactive)
32 | COc1ccc(N2CCN(C(CNC(=O)C(=O)NCc3cccnc3)c3cccnc3)CC2)cc1 (stereo unspecified) | 102% (inactive)
33 | COc1cccc(CNCCSc2nnnn2C)c1OCc1ccccc1 | 79% (inactive)
34 | O=C(c1ccc(F)cc1)N1CCC(c2nc3ccccc3s2)CC1 | 76% (inactive)
35 | CCC(C)NC(=O)c1ccccc1NC(=O)CN1C(=O)c2cccc3cccc1c23 (stereo unspecified) | 50% (inactive)
36 | COc1ccccc1OCC(=O)N(Cc1cccs1)C1CCS(=O)(=O)C1 (stereo unspecified) | 53% (inactive)
37 | Cc1ccc2occ(CC(=O)Nc3ccc(S(=O)(=O)N4CCC(C)CC4)cc3)c2c1 | 55% (active)
38 | O=C(NCC(c1cccnc1)N1CCN(Cc2ccccc2)CC1)C(=O)Nc1cccc(Cl)c1 (stereo unspecified) | 77% (inactive)
39 | COc1ccccc1CN1C(=O)C(=O)c2cccc(C)c21 | 103% (inactive)
40 | COC(=O)c1cn(C(C)C(=O)NCc2ccco2)c2ccccc12 (stereo unspecified) | 91% (inactive)
41 | COc1ccc2nc(NC(=O)c3nc(S(=O)(=O)Cc4ccc(C)cc4)ncc3Cl)sc2c1 | 82% (inactive)
42 | Cc1nn(C)c(C)c1S(=O)(=O)N(CC(=O)Nc1ccc(F)cc1F)c1ccc(C(C)C)cc1 | 94% (inactive)
43 | O=C1CN(C(=O)Cc2ccccc2)C(c2ccc(F)cc2)c2cc(Br)ccc2N1 (stereo unspecified) | 61% (inactive)
44 | O=C(NCCc1ccccc1)C1COc2ccccc2C1 (stereo unspecified) | 37% (active)
45 | CC(=O)N1CCCc2cc(S(=O)(=O)N3CCCC(C(=O)Nc4cccc(Cl)c4C)C3)ccc21 (stereo unspecified) | 67% (inactive)
46 | CCc1ccc(C2CC(=O)c3c([nH]c(C(=O)OC4CCCC4)c3C)C2)cc1 (stereo unspecified) | 97% (inactive)
47 | O=C(CSc1c2c(nc3ccccc13)CCC2)Nc1ccc(F)cc1F | 69% (inactive)
48 | Cc1ccn2c(Nc3ccc4c(c3)OCCO4)c(-c3ccc(C)o3)nc2c1 | 58% (active)

Row | SMILES | survival
49 | Cc1ccc(Oc2nc3c(c(=O)n(Cc4ccccc4)c(=O)n3C)n2C)cc1C | 44% (inactive)
50 | CCOC(=O)c1cc2c(=O)n3ccccc3nc2n(CC2CCCO2)c1=NC(=O)c1cccc(C(F)(F)F)c1 (stereo unspecified) | 97% (inactive)
51 | Cc1cccc(C)c1Nc1c(-c2ccc(Cl)s2)nc2ncccn12 | 103% (inactive)
52 | CC1=Nc2cc(C(=O)NCCc3ccc(Cl)cc3)ccc2Sc2c(C)ccc(C)c21 | 74% (inactive)
53 | CCCCC(=O)Nc1cccc(OCc2cc(=O)n3ccccc3n2)c1 | 87% (inactive)
54 | Cc1ccc(NC(=O)CCS(=O)(=O)c2cccc3nonc23)cc1Cl | 71% (inactive)
55 | Cc1ccc(Cl)cc1Nc1nc2ccccc2c2nncn12 | 104% (inactive)
56 | Cc1ccc(NC(=O)Nc2cn(C)c(=O)c3ccccc23)c(Cl)c1 | 89% (inactive)
57 | CNCCCc1cc(C)ccc1O | 59% (inactive)
58 | CCc1cc2c(cc3c(=O)n(CC(=O)NC4CCC(C)CC4)ncn32)s1 (stereo unspecified) | 91% (inactive)
59 | COc1cccc(Nc2sc(C(=O)c3ccc(Cl)cc3)c(N)c2C(=O)NCc2ccc(C)cc2)c1 | 95% (inactive)
60 | Cc1ccc(-c2noc(CNC(=O)COc3cc(C)c(Br)c(C)c3)n2)cc1 | 80% (inactive)
61 | Cc1nc2c3ccccc3nc(NNC(=O)CCC(=O)N3CCN(c4cccc(C(F)(F)F)c4)CC3)n2n1 | 57% (inactive)
62 | O=C(NCc1ccc(F)cc1)c1ccc(NC(=O)N2CC3CCCN3c3ccccc32)cc1 (stereo unspecified) | 113% (inactive)
63 | CCC1CCCCN1CCCNC(=O)c1ccc2c(c1)sc1nc(-c3ccc(F)cc3)cn12 (stereo unspecified) | 14% (active)
64 | CCC(=O)C1=C(c2ccccc2)N(C(=O)CC)n2c(nnc2-c2ccccc2)S1 | -5% (active)
65 | Cc1ccc(Cl)cc1N1CCN(C(=O)Cn2nc(C)c3sc4ccccc4c3c2=O)CC1 | 57% (inactive)
66 | Cc1ccc(NS(=O)(=O)c2ccc3c(c2)NC(=O)CCS3)cc1C | 79% (inactive)
67 | CCC1CCCCN1CCCNC(=O)c1c(O)nc2cc(C)ccn2c1=O (stereo unspecified) | 80% (inactive)
68 | CCCCn1c(CCCNC(=O)c2cccc(C)c2)nc2ccccc21 | 55% (inactive)
69 | Cc1cc(C)nc(SCC(=O)Oc2ccc3oc(=O)cc(C)c3c2)n1 | 95% (inactive)
70 | CCOC(=O)c1cnc2ccc(OCC)cc2c1NCCN(C)C | 95% (inactive)
71 | CCOC(=O)c1ccc(NC(=O)c2c(-c3c(F)cccc3Cl)noc2C)cc1 | 59% (inactive)
72 | CC(C)CSc1oc(-c2ccco2)nc1S(=O)(=O)c1ccc(Br)cc1 | 33% (active)

Row | SMILES | survival
73 | COc1cccc(CC(=O)Nc2ccc3nc(Nc4cccc(C(F)(F)F)c4)cc(C)c3c2)c1 | 25% (active)
74 | Cc1ccccc1OCCSc1nc(C)c(Cc2ccccc2)c(=O)[nH]1 | 97% (inactive)
75 | O=c1c2c3c(sc2nnn1Cc1ccc(Br)cc1)CCCC3 | 37% (active)
76 | O=C(NCCc1ccc(F)cc1)C(=O)NCC(c1ccc2c(c1)OCO2)N1CCOCC1 (stereo unspecified) | 74% (inactive)
77 | CCC1CN(C(=O)NCc2ccc(F)cc2)c2ccccc2O1 (stereo unspecified) | 67% (inactive)
78 | Cc1ccc(OCC(=O)Nc2ccc(S(=O)(=O)N3CCOCC3)cc2)c(C)c1 | 94% (inactive)
79 | CCOc1ccc(-c2nonc2NC(=O)c2ccco2)cc1 | 79% (inactive)
80 | CC(C)c1ccc2oc(-c3cc(NC(=O)c4cccs4)ccc3Cl)nc2c1 | 16% (active)
81 | COc1ccccc1CCNC(=O)C(C)Sc1nc(-c2ccccc2)cc(C(F)(F)F)n1 (stereo unspecified) | 65% (inactive)
82 | O=C(CSCc1ccc(F)cc1)N1CCN(c2ccccc2F)CC1 | 102% (inactive)
83 | O=C(O)c1ccc(NC(=O)c2cn(-c3ccccc3)nc2-c2ccc(Br)cc2)cc1 | 24% (active)
84 | COc1cc(C)ccc1OCCSc1nc2ccc(NC(=O)c3cccs3)cc2s1 | 72% (inactive)
85 | COc1ccc(CNC(=O)CN2C(=O)CCn3nc(-c4ccccc4)cc32)c(OC)c1 | 69% (inactive)
86 | Cc1cccc(NC(=O)c2ccc3c(O)c(S(=O)(=O)c4ccccc4)c(=O)[nH]c3c2)c1C | 88% (inactive)
87 | CCC(=O)N1CCCc2cc(S(=O)(=O)N3CCC(C(=O)NC4CCC(C)CC4)CC3)ccc21 (stereo unspecified) | 123% (inactive)
88 | Cn1c(=O)c2c(nc(NCc3ccccc3)n2Cc2ccccc2Cl)n(C)c1=O | 58% (inactive)
89 | Cc1cccc(-c2noc(CN(C(=O)COc3ccc(Br)cc3C)C(C)C)n2)c1 | 45% (active)
90 | COc1cccc(Cn2c(=O)n(CCc3ccccc3)c(=O)c3c2c2cc(OC)ccc2n3C)c1 | 81% (inactive)
91 | CN1C(=O)c2ccccc2Sc2ccc(NC(=O)COc3ccc(F)cc3)cc21 | 87% (inactive)
92 | Cc1ccc(NC(=O)CSc2ccc(-c3sc(-c4ccccc4)nc3C)nn2)cc1F | 25% (active)
93 | O=C(NCc1ccc(Cl)cc1)c1ccc(Cn2c(=O)c3cccn3c3cccnc32)cc1 | 49% (inactive)
94 | CCOc1nc(-c2ccccc2)ccc1-c1noc(-c2ccc(C)cc2)n1 | 110% (inactive)
95 | S=C(Nc1ccccc1)N1CCOCC1 | 89% (inactive)
96 | Cc1nc(Oc2ccccc2C)c2oc3ccccc3c2n1 | 101% (inactive)
